Source: PubChem (several laboratories)
CYP2C9 inhib: inhibitors of human CYP2C9. CYP2C9 Supersomes, luciferin-H conversion, luminescence. inhibition, % at 5 µM. hit rate 20% among 96,000. AID 777;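 active = blocking of liver enzyme CYP2C9 beyond about 50% at 5 µM, limit read from the data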
Target sequence (P11712 whole entry, looked up): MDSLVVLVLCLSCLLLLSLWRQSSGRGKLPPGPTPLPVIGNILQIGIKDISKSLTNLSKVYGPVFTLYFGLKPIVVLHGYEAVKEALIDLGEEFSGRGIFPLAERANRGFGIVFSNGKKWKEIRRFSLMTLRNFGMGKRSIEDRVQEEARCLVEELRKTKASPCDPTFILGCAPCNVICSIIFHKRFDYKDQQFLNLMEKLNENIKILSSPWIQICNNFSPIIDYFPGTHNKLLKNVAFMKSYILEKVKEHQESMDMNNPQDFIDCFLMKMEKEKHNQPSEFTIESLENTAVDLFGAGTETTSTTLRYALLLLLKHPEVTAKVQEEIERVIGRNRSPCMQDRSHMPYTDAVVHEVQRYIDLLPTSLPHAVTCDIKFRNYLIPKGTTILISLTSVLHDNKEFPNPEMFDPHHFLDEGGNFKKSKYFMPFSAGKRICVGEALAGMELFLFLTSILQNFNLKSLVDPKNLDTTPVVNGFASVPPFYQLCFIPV
CYP2C19 act: increases human CYP2C19 enzyme activity. recombinant CYP2C19, luciferin-H EGE luminescence; active compounds read high; 0 = fully inhibited enzyme, 1 = untreated enzyme. activation factor at 5 µM. 96,000 tested, under 10 active;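 active = activation factor of at least 2 at 5 µM in the primary screen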;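 also: 0 = wells with 2.5 mM tranylcypromine and 1 = vehicle-only wells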
PostGolgi yeast: growth inhibition of a yeast mutant, post-Golgi transport screen. post-Golgi transport phenotypic cell assay. inhibition, % at 10 µM. hit rate 0.9% among 98,000. AID 739;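 also: yeast cells grown in 1536-well plates; yeast grown about 18 h at 30C before absorbance read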
CYP2C9 act: activators of human CYP2C9; P11712; recombinant CYP2C9, luciferin-H conversion, luminescence; active compounds read high; factor 1 = untreated enzyme, 0 = blocked; activation factor at 5 µM; hit rate 1.4% among 96,000; AID 1024;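 active = activation factor of 2 or more for CYP2C9 at a 5 µM dose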;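 also: 0 = sulfaphenazole-blocked wells and 1 = vehicle-only wells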
PostGolgi ctrl: growth of the yeast control strain, post-Golgi counter-screen. efflux-deficient yeast background strain, growth absorbance A615, 16 h. inhibition, % at 10 µM. hit rate 5% among 98,000. AID 738
CYP2C19 inh: human CYP2C19 inhibition; CYP2C19 Supersomes, luciferin-H EGE luminescence, 30 min; inhibition, % at 5 µM; hit rate 21% among 96,000;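 active = CYP2C19 inhibition above a set limit at 5 µM in the primary screen, cut at about 50% in these data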;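 also: plate controls were negative control wells for no effect and 2.5 mM tranylcypromine positive control for full effect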
* = called active by the depositor; · = no result shown. Sampled rows, rich in hits. Any-hit rate of the full collection: about 32%. Rule as the data show it, unless noted: active = inhibition above about 30%; inactive = the rest.

SMILES	CYP2C9 inhib	CYP2C19 act	PostGolgi yeast	CYP2C9 act	PostGolgi ctrl	CYP2C19 inh
Nc1nonc1-c1noc(-c2ccccc2Br)n1	-0.5	0.3	2.0	1	13.9	66.9*
COc1ccc(CCn2c(C)cc3c(c2=O)C(c2ccc4c(c2)OCO4)C(C#N)=C(N)O3)cc1OC (configuration not stated)	44.0	0.6	8.5	0.6	17.4	43.5
CC(/C=N\NC(=O)Cn1c(C)nc2ccccc21)=C\c1ccccc1	-9.1	1	-7.7	1.1	1.8	4.8
O=C(Nc1nc2n(n1)C(c1ccccc1)C=C(c1ccccc1)N2)c1ccco1 (configuration not stated)	72.9*	0.7	18.6	0.3	12.1	31.4
S=C(Nc1cccc(Cl)c1)Nc1ccccc1Oc1ccccc1	65.9*	0.5	15.6	0.3	15.0	48.7
Cc1ccc(Nc2nnc(SCn3nnc4ccccc4c3=O)s2)cc1	5.9	0.8	-3.8	0.9	23.0	17.6
CCCc1nnc(NC(=O)c2c(O)c3cccc4c3n(c2=O)CC4)s1	8.1	1	·	0.9	·	0.3
CN1CCN(S(=O)(=O)c2ccc(SCCOc3ccccc3)nc2)CC1	-43.4	0.5	-2.6	1.4	8.7	51.1*
Cc1cccc(-n2c(N)cc(=O)nc2SCC(=O)NC2CCCCC2)c1	21.6	0.9	0.8	0.8	3.4	5.9
O=C(Cn1cnc2ccc(Cl)cc2c1=O)c1cccs1	31.9	0.5	-2.7	0.7	-4.3	53.9*
Clc1ccc(Cn2nnc(-c3ccc(CN4CCOCC4)cc3)n2)cc1	15.1	0.8	82.0*	0.8	50.9*	20.6
O=C(CN(C(=O)Cn1nnc(-c2cccs2)n1)c1ccc2c(c1)OCCO2)NCC1CCCO1 (configuration not stated)	87.6*	0.7	-4.2	0.1	6.4	33.3
CCOc1ccccc1C1CC(=O)NC2=C1C(=O)CC(C)(C)C2 (configuration not stated)	13.4	0.8	19.6	0.9	10.2	21.1
O=C(O)C1CC(=O)N(Cc2ccccc2)C1 (configuration not stated)	-39.5	1	2.3	1.4	7.8	-1.5
COc1ccc(N(CC(=O)Nc2cc(Cl)ccc2OC)S(=O)(=O)c2c(C)noc2C)cc1	89.0*	0.1	-3.3	0.1	9.9	90.2*
CCOC(=O)C(NCc1ccc2c(c1)OCO2)(NC(=O)c1ccccc1)C(F)(F)F (configuration not stated)	74.1*	0	-18.1	0.3	-4.6	96.2*
Cc1ccc(-n2c(SCC(=O)Nc3ccc4c(c3)OCO4)nnc2-c2cccs2)cc1	1.7	0.8	-6.6	1	2.2	18.4
CC1CCN(C(=O)CN2C(=O)C(C)(C)Oc3ccc(C(=O)NC4CCCC4)cc32)CC1	49.1	0.9	3.4	0.5	-1.7	14.0
Cc1ccc(C(=O)Nc2ccc(O)c(C(=O)O)c2)o1	-8.3	0.9	2.8	1.1	-5.3	8.7
Cc1ccc(N2C(=O)CC2(C#N)c2ccc(OCc3ccccc3)cc2)cc1 (configuration not stated)	61.7*	0.8	10.6	0.4	20.0	18.1
CCN(CC)c1nc(Nc2ccc(Cl)cc2)nc(OCC#N)n1	1.3	1.1	1.3	1	5.8	-6.4
CCC(=O)NCCc1nc2cc(NC(=O)c3ccc(OC)cc3)ccc2n1C	32.6	0.8	-8.4	0.7	2.2	17.8
O=C(c1ccccc1)c1cccc(NC(=O)c2ccc(Br)o2)c1	94.7*	0.4	0.2	0.1	-9.8	63.8*
CC(C)(C)c1nnc2sc(SC/C(O)=C(\C#N)c3nc4ccccc4[nH]3)nn2c1=O	43.2	0.3	-7.3	0.6	4.8	68.0*
COc1ccc(-n2c(C)cc(C(=O)CSc3nn4c(=O)c(C(C)(C)C)nnc4s3)c2C)cc1	78.1*	0.4	-7.8	0.2	-6.7	58.0*
SMILES	CYP2C9 inhib	CYP2C19 act	PostGolgi yeast	CYP2C9 act	PostGolgi ctrl	CYP2C19 inh
Cn1c(SCC(=O)Nc2ccccc2F)nnc1-c1cc2ccccc2o1	16.6	0.8	-4.1	0.8	9.8	16.1
CCC(Oc1ccccc1)C(=O)Nc1nc2c(s1)C(=O)CC(C)(C)C2 (configuration not stated)	54.5*	0.9	-3.9	0.5	5.9	11.9
CCOc1cc(/C=N\NC(=O)Cc2ccccc2)ccc1OCC(=O)Nc1ccc(C)c(C)c1	46.4	1.1	-2.0	0.5	12.7	-13.2
COc1ccc(NCc2nnc(SCC(=O)c3ccc(OC)cc3)o2)cc1	-100.9	0.8	-10.2	2*	15.7	22.4
CCOC(=O)Cc1csc(NC(=O)C(C)(C)CC)n1	43.3	0.9	15.3	0.6	7.3	14.0
Cc1cccc(NC(=O)CC(C)(C)C)c1	-2.6	0.6	-2.2	1	1.2	41.8
CCc1cccc2c(=O)c(C(=O)N3CCOCC3)c[nH]c12	-3.8	1	0.5	1	4.7	-3.9
CCn1c(CCCNC(=O)c2cccs2)nc2ccccc21	-58.7	0.2	-1.2	1.6	14.9	76.3*
C=CCn1c(SCC(=O)c2cc(C)n(Cc3cccs3)c2C)nnc1-c1ccncc1	36.1	0.6	21.0	0.6	10.7	43.5
Cc1ccc(-c2nc3ccccc3o2)cc1NC(=O)Cc1cccs1	20.6	0.8	-3.2	0.8	4.0	18.4
O=C(Nc1ccc(F)c(F)c1)NC1CCCCC1	45.5	0.9	10.2	0.5	8.5	13.6
c1cc(C(c2nnnn2C2CCCCC2)N2CCN3CCCC3C2)ccn1 (configuration not stated)	·	·	10.9	·	0.9	·
CCCCC(=O)Nc1sc2c(c1C(=O)OCC)CCC(C=O)=C2Cl	10.4	1	-3.8	0.9	24.0	2.4
COc1ccc(C(CNC(=O)c2cc3ccccc3cc2OC)N2CCCC2)cc1 (configuration not stated)	5.0	1	13.2	0.9	-0.9	3.9
Cc1cc(C)n2nc3nc4c(cc3c2n1)CCCC4	8.6	1.1	3.4	0.9	7.0	-6.6
O=C(CS(=O)(=O)Cc1ccccc1)N1CCN(c2cccc(C(F)(F)F)c2)CC1	12.2	0.4	-3.9	0.9	2.7	56.7*
Cc1cccc2c1N(CCCOc1ccccc1)C(=O)C2=O	43.1	0.4	-6.8	0.6	4.1	62.5*
ONC(=Nc1ccc(Cl)cc1)c1ccccc1	23.7	0.1	4.5	0.8	14.0	91.2*
COc1ccc2[nH]c(C)c(C(=O)CN3CCN(C/C=C/c4ccccc4)CC3)c2c1	54.2*	0.9	6.6	0.5	8.5	11.2
